# IL1B secr inh – inhibitors of inflammasome signaling (IL-1 beta secretion). THP-1 LPS/ATP IL-1B secretion, AlphaLISA, 16 h; hits give low values. activity change, % at 57.5 µM. 360,000 compounds, 4.7% hits; in the data active = activity change below about -50%; inconclusive = mostly about -30% to -49%; also: % is scaled to controls: 0 for no effect and ±100 for the full control effect
#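 THP-1 cells pretreated 1 hr with compounds (up to 57.5 uM final), then stimulated with LPS (250 ng/mL final) plus ATP (1.25 mM final); secreted IL-1B measured by AlphaLISA after 16 hr, decreased signal indicating inhibition.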
# HepG2 tox – counter-screen for TGF-b inhibitors: cytotoxicity in HepG2 cells | HepG2 CAGA-GFP viability, ATP luminescence, 18 h | 410,000 compounds, 0.76% hits | Potency, µM (top dose mostly 46.1 µM), for the others: top-dose activity change, negative = cytotoxicity, hits mostly cytotoxic; also: potency is read from the fitted curve at half-maximal effect
#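 HepG2 CAGA-GFP cells (1000/well, DMEM with 1% FBS) received compound, then TGF-beta at 500 pg/mL final, and were incubated 18 hours at 37 degrees C. Viability was read by CellTiter-Glo luminescence. Media-only wells were set as complete cell-killing and DMSO as no toxicity.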
# TGFb inhibitor – TGF-b pathway inhibition. HepG2 CAGA-GFP TGF-b/SMAD3 reporter, GFP fluorescence, 18 h; TGF-beta stimulated, 500 pg/mL final. Potency, µM (doses to about 46.1 µM), for the others: top-dose activity, negative = inhibition, most hits filed as inhibitors. 410,000 compounds, 1.2% hits. AID 588855; also: potency is read from the fitted curve at half-maximal effect; % is scaled to controls: 0 for no effect and ±100 for the full control effect; nearly all actives have a fitted effect of over 65% in size
#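 Inhibition of TGF-beta-driven CAGA-GFP reporter expression in HEPG2 cells is measured by cellular GFP fluorescence after 18 h stimulation with 500 pg/mL recombinant TGF-beta in 1% FBS medium at 37 degrees C.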
# ATXN2 expr inh – inhibitors of ATXN2 expression | HEK-293 ATXN2-luciferase reporter, luminescence, 24 h | 360,000 compounds, 0.72% hits | AID 1745845 | Potency, µM (doses to about 57 µM), inactives show top-dose activity change, negative = inhibition, hits mostly inhibitors; also: potency is read from the fitted curve at half-maximal effect; % is scaled to controls: 0 for no effect and ±100 for the full control effect; nearly all actives have a fitted effect of over 55% in size
#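 ATXN2-luciferase reporter cells (luciferase flanked by upstream and downstream ATXN2 gene portions) were treated 24 h at 37 °C with compounds at up to 57 uM. SteadyGlo luminescence gave expression; GF-AFC fluorescence gave viability.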
# ATXN viability – reduces viability in counter-screen for ATXN expression inhibitors | S2 cells (HEK-293 line with an ATXN2-luciferase reporter) viability, CellTiter-Fluor protease fluorescence, 24 h | Potency, µM (series often up to 56.7 µM), actives largely listed as cytotoxic | 400,000 compounds, 0.49% hits | AID 651635; also: potency is read from the fitted curve at half-maximal effect; nearly all actives have a fitted effect of over 40% in size
# Numbers without * were called inactive; i = inactive; ? = inconclusive; nt = not tested or not shown; ! = repeats disagree; [ ] = another dose, or the depositor's remark. Compounds with a hit are over-represented: about 5.7% of the library has one in this group of screens. Unless noted, calls follow the shape of the dose curve; as a rule, active = well fitted curve in the direction sought with a large enough effect; inconclusive = small, poorly fitted or top-dose-only effect, or another doubt; inactive = no such curve, though single readings can be large; an effect the other way counts as inactive or inconclusive.
SMILES,IL1B secr inh,HepG2 tox,TGFb inhibitor,ATXN2 expr inh,ATXN viability
COc1ccc(OC)c2sc(NC(=O)CCSc3ccccc3)nc12,18,-9%,-8%,-7%,i
CN(C)c1ccc(/C=C/c2ccnc3c(O)ccc(O)c23)cc1,nt,-10%,-5%,nt,nt
CCOc1ccc2noc3c2c1C(=O)c1ccccc1-3,9,-64%,?,5%,i
O=C(c1ccc(Cl)c(Cl)c1)N1CCC(=O)N(C(COCc2cccc(Cl)c2)Cc2ccccc2)CC1 (stereo unspecified),-68*,-7%,?,?,?
Cc1ccc(-n2nnc3c(SCC(=O)NCC4CCCO4)ncnc32)cc1 (stereo unspecified),-56*,-35%,-24%,-22%,i
O=P(CCCCCCCCCP(=O)(c1ccccc1)c1ccccc1)(c1ccccc1)c1ccccc1,-104*,-98%,?,25µM*,22µM*
CC(C)c1nnc(NC(=O)CCc2ccccc2)s1,-2,-14%,2%,2%,i
CC(C)N(C(=O)CSc1nn2c(=O)c(C(C)(C)C)nnc2s1)c1ccccc1,-50*,-1%,0%,-9%,i
O=C(NC1CCCCC1)c1cccc(OCc2ccccc2)c1,-74*,-2%,-7%,1%,i
Nc1ccc2c(c1)C(=O)c1ccccc1-2,-9,6%,-11%,30%,i
CC(=O)c1ccc(NC(=O)NCCc2c[nH]c3ccccc23)cc1,nt,-15%,2%,0%,i
O=C(CN1CCN(C(c2ccccc2)c2ccccc2)CC1)N1CCOCC1,16,1%,5%,-9%,i
COc1cc2nc(Cl)nc(N3CCOCC3)c2cc1OC,-3,-18%,?,22%,i
COc1cccc(S(=O)(=O)NCc2ccc(C(=O)Nc3cccc(Cl)c3)cc2)c1,?,-3%,-14%,16µM*,?
COC(=O)c1cccc(C(=O)NCc2nc(-c3ccccc3NC(C)=O)oc2C)c1,nt,nt,nt,nt,i
CCc1nnc(NC(=O)c2ccncc2)s1,1,-27%,-14%,5%,i
CSc1nc2ncc(C#N)cn2n1,5,3%,5%,-2%,i
CCN1C(=O)CC(c2ccccc2)N(C2CCCC2)c2nc(Nc3ccc(C(=O)NC4CCN(C)CC4)cc3OC)ncc21 (stereo unspecified),-77*,13µM*,?,?,nt
CSc1nnc(CCNC(=O)/C=C/c2cccc(F)c2)n1-c1ccc(F)cc1,nt,nt,nt,nt,i
CCc1ccc(/C=C(\C)C(=O)c2c(C)cc(C)[nH]c2=O)cc1,-22,-11%,-13%,nt,i
Cc1ccccc1NC(=O)Nc1cc(-c2ccccc2)nn1C,2,3%,14%,-4%,i
CCCCc1c(Cc2ccccc2)ncn1CCc1ccccc1OC,-58*,nt,nt,14µM*,nt
Cc1nc2c(OCc3ccc(Cl)cc3Cl)cccn2c1N(C)Cc1cccs1,?,11µM*,?,8.9µM*,nt
COc1cccc(NC(=O)CN(C)C(=O)c2cn(-c3ccccc3)nc2-c2cccs2)c1,-53*,2%,-15%,-28%,i
COc1ccc([N+](=O)[O-])c(C=CC(=O)c2ccccn2)c1,-105*,-124%,?,nt,?
SMILES,IL1B secr inh,HepG2 tox,TGFb inhibitor,ATXN2 expr inh,ATXN viability
CC1(C)CC(N2CCN(c3ccccc3)CC2)=CC(=[N+]2CCCC2)C1,-102*,-3%,-20%,?,i
CCc1nnc(NC(=O)c2cc(S(=O)(=O)N3CCOCC3)ccc2N2CCCCC2)s1,-70*,1%,-11%,-17%,i
Cc1onc(-c2c(Cl)cccc2Cl)c1C(=O)Cl,nt,nt,nt,6%,i
CC(C)[C@H](O)C(=O)N[C@@H](C)C(=O)N[C@@H]1C(=O)N(C)CCc2ccccc21,nt,nt,nt,23%,nt
COc1ccc2[nH]c(=O)c(CN(Cc3cccs3)C(=S)NCC3CCCO3)cc2c1 (stereo unspecified),-4,-1%,-15%,nt,i
Cc1ccc(C)c(S(=O)(=O)NCc2ccc(C(=O)N3CCC(Cc4ccccc4)CC3)cc2)c1,-57*,-26%,?,-29%,?
Clc1cccc(CSc2nnc(C3CCNCC3)o2)c1,nt,-8%,-8%,-2%,i
CSc1nn(Cc2ccccc2C)c(NC(C)=O)c1S(=O)(=O)c1ccc(C)cc1,nt,3%,?,-21%,?
CCc1ccc2nc(N(CCCN(C)C)C(=O)c3ccc(S(=O)(=O)N4CCCc5ccccc54)cc3)sc2c1,-98*,-108%,?,?,?
Cc1ccc(C(=O)Nc2nc(=O)n(C(=O)c3ccccc3C)s2)cc1,-65*,-87%,?,20%,i
CNC(=O)C1CCC(Cn2c(=O)c3sccc3n(CC(=O)Nc3ccc(C)c(F)c3)c2=O)CC1 (stereo unspecified),nt,-21%,-28%,-13%,i
COc1ccc(/C=C2\SC(=S)N(CCC(=O)N3CCOCC3)C2=O)cc1,-66*,1%,-2%,98%,0.2µM*
N#Cc1nc(COc2ccc(Cl)cc2)oc1N1CCCCCC1,-59*,-2%,0%,-3%,i
COc1ccc(CN2C(=NC(=O)c3ccccc3)SC3CS(=O)(=O)CC32)cc1OC (stereo unspecified),-57*,-4%,1%,-4%,i
CC1(C)Cc2c(c(N3CCOCC3)nc3sc4c(NCc5ccco5)nnnc4c23)CS1,-60*,14%,0%,-16%,i
CSc1ccccc1-c1cnc2cccnn12,-54*,-6%,14%,18%,i
CC(C)c1nnc(NC(=O)CCS(=O)(=O)c2ccccc2)s1,-105*,41%,-30%,52%,i
Oc1cc2c(cc1C(c1ccc(Br)cc1)N1CCCC1)OCO2 (stereo unspecified),-102*,14µM*,?,-36%,i
CCOc1cc(N2CCOCC2)c(OCC)cc1NC(=O)COc1ccccc1[N+](=O)[O-],-80*,-14%,0%,-14%,i
CC1CCCCC1NC(=O)/C(C#N)=C/c1ccc2c(c1)OCCO2 (stereo unspecified),-102*,-11%,?,12%,i
Cc1ccc(OCCn2cc(/C(N)=N/O)c3ccccc32)cc1C,0,-47%,-15%,?,i
COc1ccc(C(=O)N/N=C/c2ccccc2OC(=O)c2ccccc2)cc1,117,-67%,?,-33%,?
O=C(CS(=O)(=O)c1cn(Cc2ccccc2Cl)c2ccccc12)N1CCOCC1,-5,3%,-9%,-6%,i
CN(Cc1cc(Cl)cc(Cl)c1)CC(C(=O)c1ccccc1)c1ccccc1 (stereo unspecified),-79*,-20%,?,?,?
C=CCN1C(=O)/C(=C/C(=O)OC)S/C1=N\NC(=O)c1ccccc1,-100*,3%,12%,-20%,i
Oc1[nH]c2ccc(Br)cc2c1N=NC(=S)Nc1ccc(F)cc1,-2,-65%,10µM*,-30%,?
